Measured values published in PubChem BioAssay.
Calls of active or inactive are those of the source.

How the values were obtained:
[1] = binders of probe aFSTL3 on microarray, primary screen, stem cell growth factor project, biochemical, small-molecule microarray, fluorescence 635/667 (AID 1064); settings: higher = more signal;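 note: measures binding of the biotinylated anti-FSTL3 antibody to printed compounds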
[2] = binders from COS7 lysate, DM2A8 probe, primary screen, torsin A project, cell lysate, small-molecule microarray, fluorescence 635/667 (AID 1065); settings: higher = more signal, COS7 lysate expressing mutant human TOR1A
[3] = binders of probe aFGF2 on microarray, primary screen, stem cell growth factor project, biochemical, small-molecule microarray, fluorescence 635/667 (AID 1067); settings: higher = more signal;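 note: measures binding of biotinylated aFGF2 protein to printed compounds on slides; z-score merges feature fluorescence and signal-to-noise across triplicate slides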
[4] = binders of probe aFGF10 on microarray, primary screen, stem cell growth factor project, biochemical, small-molecule microarray, fluorescence 635/667 (AID 1071); settings: higher = more signal;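 note: score merges 667 nm spot intensity and signal to noise from triplicate slides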
[5] = biological target: Neurogenic locus notch homolog protein 2 (Homo sapiens) (UniProt Q04721); assay: Notch2 binders on small-molecule microarrays, primary screen, biochemical, small-molecule microarray, 635 nm fluorescence, stem cell growth factors (AID 1073); settings: Notch2 binding, higher = more signal
[6] = biological target: Pro-neuregulin-1, membrane-bound isoform (Homo sapiens) (UniProt Q02297); assay: NRG1 binders on small-molecule microarrays, primary screen, psychiatric disease protein project, biochemical, small-molecule microarray, fluorescence 635/667 (AID 1075); settings: NRG1 binding, 635 nm fluorescence, higher = more signal;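 note: score combines 667 nm spot fluorescence with signal to noise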
[7] = system: Neuregulin-1 EGF-like domain; assay: binders of neuregulin-1 EGF-like domain, primary screen, biochemical, small-molecule microarray, 635 nm fluorescence (AID 1081); settings: small-molecule microarray binding, higher = more signal;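 note: binding of the protein to compounds printed on small-molecule microarray slides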
[8] = FRG1 promoter luciferase signal modulators, primary screen, FRG1 inhibition for FSHD, cell-based, C2C12 myotubes, firefly/Renilla luciferase, luminescence (AID 1084); settings: higher = more signal, called active from +8 up or from −8 down
[9] = binders of probe aFST on microarray, primary screen, stem cell growth factor project, biochemical, small-molecule microarray, fluorescence 635/667 (AID 1086); settings: higher = more signal;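 note: score merges 667 nm fluorescence with signal-to-noise of each printed compound spot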
[10] = binders of probe aHhip on microarray, primary screen, stem cell growth factor project, biochemical, small-molecule microarray, fluorescence 635/667 (AID 1087); settings: higher = more signal;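 note: score merges spot fluorescence at 667nm with spot signal to noise ratio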
[11] = system: PRMT1 (protein arginine N-methyltransferase 1); assay: PRMT1 binders on small-molecule microarrays, primary screen, biochemical, small-molecule microarray, 635 nm fluorescence (AID 1088); settings: small-molecule microarray binding, higher = more signal;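 note: binding of Prmt1 protein to compounds spotted on small-molecule microarray slides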
[12] = yeast growth modulation, basal conditions, primary screen, YJM789 clinical isolate, OD600, 24 h (AID 1089);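 note: growth of clinical yeast isolate S. cerevisiae YJM 789 seeded 1000 cells per well; test concentration not given here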; settings: S. cerevisiae YJM789 growth, higher = more signal, called active from +8 up or from −8 down
[13] = fission yeast growth modulation, primary screen, strain 972, OD600, 24 h, no modulator (AID 1090);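 note: basal condition with compound alone and no growth modifier present; test concentration not given here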; settings: S. pombe 972 growth, higher = more signal, called active from +8 up or from −8 down
[14] = S. cerevisiae growth modulation with rapamycin, primary screen, strain BY4716, OD600, 96 h (AID 1091); settings: higher = more signal, called active from +8 up or from −8 down; note: test concentration not given here
[15] = biological target: Torsin-1A-interacting protein 2 (Homo sapiens) (UniProt Q8NFQ8); assay: LULL1 binders on small-molecule microarray, primary screen, cell lysate, human LULL1 lysate, 635/667 nm fluorescence (AID 1092); settings: hLULL1 lysate binding, 635 nm fluorescence, higher = more signal;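 note: probe is lysate of COS7 cells overexpressing human LULL1; score merges per-feature 667 nm fluorescence with signal-to-noise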
[16] = E. coli growth modulation, two-sided OD650, primary screen, E. coli filamentation project, strain DRC41, 24 h (AID 1093); settings: OD650, 24 h, higher = more signal, called active from +8 up or from −8 down;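 note: MC1000 strain lacking acrAB efflux and sulA so SOS filamentation is blocked; test concentration not given here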
[17] = small-molecule microarray binders of probe aLefty2, primary screen, biochemical, biotinylated probe, 635/667 nm fluorescence (AID 1094); settings: higher = more signal;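 note: score merges spot fluorescence near 667 nm with spot signal-to-noise ratio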
[18] = system: Noggin (protein binding on small-molecule microarray); assay: Noggin binders on small-molecule microarray, primary screen, biochemical, 635/667 nm fluorescence (AID 1095); settings: 635 nm fluorescence, higher = more signal;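 note: score merges 667 nm feature fluorescence with signal to noise over triplicate slides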
[19] = biological target: Neurogenic locus notch homolog protein 3 (Homo sapiens) (UniProt Q9UM47); assay: NOTCH3 binders on small-molecule microarray, primary screen, biochemical, 635/667 nm fluorescence (AID 1096); settings: NOTCH3 binding, 635 nm fluorescence, higher = more signal
[20] = small-molecule microarray binders of probe aEGFR, primary screen, biochemical, biotinylated probe, 635/667 nm fluorescence (AID 1097); settings: higher = more signal;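 note: probe is a biotinylated anti-EGFR antibody binding compounds printed on slides; score combines fluorescence near 667 nm and signal to noise of each spot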

Pro-neuregulin-1, membrane-bound isoform (Homo sapiens), sequence (Q02297 whole entry, looked up, the tested form may be a part, canonical isoform): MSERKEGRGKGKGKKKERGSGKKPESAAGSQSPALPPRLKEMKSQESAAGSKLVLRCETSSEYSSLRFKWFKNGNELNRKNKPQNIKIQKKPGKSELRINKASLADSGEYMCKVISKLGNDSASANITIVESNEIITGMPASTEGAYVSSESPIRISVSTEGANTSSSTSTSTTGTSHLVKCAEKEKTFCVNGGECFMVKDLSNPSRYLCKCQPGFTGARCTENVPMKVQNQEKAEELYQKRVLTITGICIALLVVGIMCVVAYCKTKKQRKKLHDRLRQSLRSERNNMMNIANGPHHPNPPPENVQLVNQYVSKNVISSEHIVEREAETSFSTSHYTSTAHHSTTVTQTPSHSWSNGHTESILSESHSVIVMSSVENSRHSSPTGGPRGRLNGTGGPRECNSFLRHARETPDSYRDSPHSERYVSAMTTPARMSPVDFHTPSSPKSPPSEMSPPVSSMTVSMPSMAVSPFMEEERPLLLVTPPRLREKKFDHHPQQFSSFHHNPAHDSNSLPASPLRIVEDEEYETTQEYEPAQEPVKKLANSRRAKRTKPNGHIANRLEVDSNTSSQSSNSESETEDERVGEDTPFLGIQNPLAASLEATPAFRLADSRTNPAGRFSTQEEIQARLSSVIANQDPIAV
Neurogenic locus notch homolog protein 2 (Homo sapiens), sequence (Q04721 whole entry, looked up, canonical isoform): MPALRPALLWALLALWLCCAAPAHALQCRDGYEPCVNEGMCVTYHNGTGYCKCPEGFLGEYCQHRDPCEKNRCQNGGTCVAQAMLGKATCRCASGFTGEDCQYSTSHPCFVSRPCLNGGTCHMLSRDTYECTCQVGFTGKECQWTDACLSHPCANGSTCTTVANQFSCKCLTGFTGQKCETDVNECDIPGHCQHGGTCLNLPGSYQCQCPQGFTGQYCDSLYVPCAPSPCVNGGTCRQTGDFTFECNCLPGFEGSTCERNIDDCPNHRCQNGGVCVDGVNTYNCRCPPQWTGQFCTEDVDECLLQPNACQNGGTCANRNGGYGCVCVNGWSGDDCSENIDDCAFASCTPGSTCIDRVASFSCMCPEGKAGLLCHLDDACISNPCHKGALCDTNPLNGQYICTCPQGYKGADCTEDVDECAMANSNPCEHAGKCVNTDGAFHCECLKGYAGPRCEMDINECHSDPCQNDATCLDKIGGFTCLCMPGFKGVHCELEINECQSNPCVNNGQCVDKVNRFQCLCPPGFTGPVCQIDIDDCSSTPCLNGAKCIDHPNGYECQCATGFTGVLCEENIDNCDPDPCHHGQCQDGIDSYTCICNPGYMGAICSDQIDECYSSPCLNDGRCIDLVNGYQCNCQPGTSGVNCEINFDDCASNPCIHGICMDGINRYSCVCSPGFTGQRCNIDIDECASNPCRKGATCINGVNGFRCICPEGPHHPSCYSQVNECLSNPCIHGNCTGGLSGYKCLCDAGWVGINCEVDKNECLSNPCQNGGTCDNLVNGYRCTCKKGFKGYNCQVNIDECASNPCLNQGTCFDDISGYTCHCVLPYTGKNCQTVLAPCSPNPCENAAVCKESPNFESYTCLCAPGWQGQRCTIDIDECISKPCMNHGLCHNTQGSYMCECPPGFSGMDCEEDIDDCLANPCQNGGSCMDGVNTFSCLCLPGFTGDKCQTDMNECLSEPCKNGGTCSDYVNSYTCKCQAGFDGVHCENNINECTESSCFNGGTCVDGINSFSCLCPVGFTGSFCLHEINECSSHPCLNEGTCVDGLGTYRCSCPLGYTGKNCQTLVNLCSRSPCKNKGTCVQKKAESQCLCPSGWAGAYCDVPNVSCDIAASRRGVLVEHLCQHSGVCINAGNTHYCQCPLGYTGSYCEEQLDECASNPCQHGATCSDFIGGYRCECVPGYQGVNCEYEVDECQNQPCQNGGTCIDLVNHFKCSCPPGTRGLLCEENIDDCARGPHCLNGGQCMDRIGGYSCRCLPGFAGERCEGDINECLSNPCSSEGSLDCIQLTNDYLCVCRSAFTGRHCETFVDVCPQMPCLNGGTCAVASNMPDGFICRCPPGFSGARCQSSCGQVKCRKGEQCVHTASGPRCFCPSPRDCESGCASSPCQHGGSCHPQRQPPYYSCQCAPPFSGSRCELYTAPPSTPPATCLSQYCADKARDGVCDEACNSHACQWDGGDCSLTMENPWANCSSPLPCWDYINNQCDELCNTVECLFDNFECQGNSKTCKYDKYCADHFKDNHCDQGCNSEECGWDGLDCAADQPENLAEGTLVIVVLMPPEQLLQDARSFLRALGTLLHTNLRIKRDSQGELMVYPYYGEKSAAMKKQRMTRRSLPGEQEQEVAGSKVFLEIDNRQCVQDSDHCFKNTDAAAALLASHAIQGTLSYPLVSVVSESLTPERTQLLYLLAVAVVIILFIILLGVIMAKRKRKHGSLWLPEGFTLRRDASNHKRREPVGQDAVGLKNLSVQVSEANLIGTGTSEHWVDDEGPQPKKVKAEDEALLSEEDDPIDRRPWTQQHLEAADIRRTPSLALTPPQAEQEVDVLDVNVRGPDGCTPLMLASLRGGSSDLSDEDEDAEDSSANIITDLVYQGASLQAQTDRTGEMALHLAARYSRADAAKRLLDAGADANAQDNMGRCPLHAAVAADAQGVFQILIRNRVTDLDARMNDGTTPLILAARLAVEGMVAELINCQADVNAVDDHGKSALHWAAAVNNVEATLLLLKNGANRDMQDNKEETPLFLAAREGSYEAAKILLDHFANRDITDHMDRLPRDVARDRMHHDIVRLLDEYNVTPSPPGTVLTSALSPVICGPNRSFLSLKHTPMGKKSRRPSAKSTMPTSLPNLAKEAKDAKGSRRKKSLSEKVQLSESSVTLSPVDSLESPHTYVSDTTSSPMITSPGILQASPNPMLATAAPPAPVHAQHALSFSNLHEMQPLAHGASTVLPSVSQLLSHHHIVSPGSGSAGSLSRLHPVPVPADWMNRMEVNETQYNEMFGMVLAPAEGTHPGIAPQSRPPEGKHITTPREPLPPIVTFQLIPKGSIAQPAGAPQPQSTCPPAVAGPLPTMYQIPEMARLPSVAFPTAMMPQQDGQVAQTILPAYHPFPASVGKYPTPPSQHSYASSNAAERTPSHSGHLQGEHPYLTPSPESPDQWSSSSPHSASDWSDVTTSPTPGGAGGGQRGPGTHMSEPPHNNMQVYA
Torsin-1A-interacting protein 2 (Homo sapiens), sequence (Q8NFQ8 whole entry, looked up): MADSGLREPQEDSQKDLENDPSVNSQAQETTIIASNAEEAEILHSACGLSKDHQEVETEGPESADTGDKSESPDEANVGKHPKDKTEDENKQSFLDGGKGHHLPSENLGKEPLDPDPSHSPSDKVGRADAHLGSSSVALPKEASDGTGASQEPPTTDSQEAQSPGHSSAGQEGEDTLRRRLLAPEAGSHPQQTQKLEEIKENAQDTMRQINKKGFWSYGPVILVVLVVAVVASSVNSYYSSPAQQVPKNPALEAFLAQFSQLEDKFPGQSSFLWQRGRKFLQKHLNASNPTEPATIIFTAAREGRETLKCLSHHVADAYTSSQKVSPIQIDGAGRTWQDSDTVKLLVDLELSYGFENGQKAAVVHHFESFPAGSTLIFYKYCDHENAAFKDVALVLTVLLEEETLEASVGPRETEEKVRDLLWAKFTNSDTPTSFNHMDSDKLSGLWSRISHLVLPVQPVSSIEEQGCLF

SMILES | composite z-score [1] | composite z-score [2] | composite z-score [3] | composite z-score [4] | composite z-score [5] | composite z-score [6] | composite z-score [7] | z-score [8] | composite z-score [9] | composite z-score [10] | composite z-score [11] | z-score [12] | z-score [13] | z-score [14] | composite z-score [15] | z-score [16] | composite z-score [17] | composite z-score [18] | composite z-score [19] | composite z-score [20]
COC(=O)[C@@]1(Cc2ccc(F)cc2)[C@H]2c3cc(C(=O)N(C)C)n(Cc4ccc(C(F)(F)F)nc4)c3C[C@H]2CN1C(=O)c1ccccc1 | 1.5 | 0.474 | 0.0642 | 0.69 | 1.74 | 2.03 | 1.18 | -0.909 (inactive) | 1.97 | 0.264 | 1.32 | 0.538 (inactive) | 0.909 (inactive) | 4.36 (inactive) | 3.71 | -0.366 (inactive) | 0.317 | 0.108 | 1.02 | 0.379
C=C(CC1([C@@H](NP(=O)(c2ccccc2)c2ccccc2)[C@H]2C[C@@H]2CCCC)CC1)c1cccc(OC)c1 | 0.511 | -0.411 | 0.112 | 0.343 | 1.47 | 0.0917 | 0.737 | 1.5 (inactive) | 1.66 | 0.579 | -0.155 | 0.557 (inactive) | 0.832 (inactive) | 1.82 (inactive) | 1.66 | -0.768 (inactive) | 0.179 | -0.239 | 0.36 | -0.0563
CC[C@@H](O[Si](C#C[Si](C(C)C)(C(C)C)C(C)C)(C(C)C)C(C)C)c1cn([C@H](C)c2ccccc2)nn1 | -0.51 | 0.488 | -0.0797 | 0.663 | 0.728 | 0.284 | 0.739 | -0.0777 (inactive) | 0.129 | 0.115 | 0.991 | 0.685 (inactive) | 0.0803 (inactive) | 0.529 (inactive) | 0.382 | 0.612 (inactive) | -0.148 | 0.391 | 0.785 | -0.0332
COc1ccc(C(=O)Nc2ccc(CN3C(=O)[C@]4(O[C@H](CC(=O)N(CCO)Cc5ccccc5)[C@@H]([Si](C)(C)c5ccc(OC)cc5)[C@@H]4C)c4ccccc43)cc2)cc1 | -0.284 | 1.22 | -0.0858 | 0.792 | 0.271 | 0.74 | 1.26 | -0.228 (inactive) | 0.276 | -0.0994 | 1.54 | 0.517 (inactive) | 1.03 (inactive) | 3.41 (inactive) | 2.03 | 1.6 (inactive) | -0.235 | 1.08 | 0.565 | -0.096
CN1C(=O)C2C=CC(C(O)COCc3ccccc3)N(Nc3ccc([N+](=O)[O-])cc3[N+](=O)[O-])C2C1=O (stereo not given) | 0.0982 | -0.0795 | 0.0952 | 0.475 | 0.172 | 0.0948 | 0.752 | 1.16 (inactive) | 0.329 | -0.167 | 0.332 | 0.629 (inactive) | -1.58 (inactive) | 0.308 (inactive) | 1.78 | -0.278 (inactive) | 0.229 | -0.39 | -0.282 | -0.146
CCCCC(=C=CC[C@@H](O)c1ccccc1OCCO)C[C@@H](O)c1ccccn1 | 0.0106 | 0.362 | -0.102 | 0.23 | 0.418 | 0.69 | 0.327 | -1.14 (inactive) | -0.0288 | -0.0645 | 1.35 | 0.0466 (inactive) | -0.314 (inactive) | -1.14 (inactive) | 2.3 | 0.0399 (inactive) | -0.119 | 0.191 | 0.311 | -0.0238
COCCCNC(=O)[C@@]1(c2ccc([N+](=O)[O-])cc2)CC(=O)N(C2CCCCC2)[C@@H]1c1ccc(CO)cc1I | 0.234 | 1.2 | 0.0247 | 0.0624 | -0.161 | 0.944 | 1.31 | -1.27 (inactive) | -0.0119 | 0.259 | 1.54 | -0.307 (inactive) | -0.314 (inactive) | -0.0938 (inactive) | 0.83 | 0.556 (inactive) | 0.0561 | 0.39 | 0.0429 | -0.0967
CCCCCN1CC=CC23O[C@@H]4/C=C\CCCOC(=O)C4[C@H]2C(=O)N(CCCCCO)[C@@H]3C1=O (stereo not given in full) | 0.239 | -0.291 | -0.103 | -0.501 | -0.581 | -0.315 | -0.786 | -0.225 (inactive) | -0.841 | -0.164 | -0.409 | -0.557 (inactive) | -0.383 (inactive) | -1.39 (inactive) | -2.15 | 1.62 (inactive) | -0.159 | -0.636 | -0.0581 | -0.175
COC(=O)[C@]1(Cc2ccccc2N=[N+]=[N-])N=C(c2ccc(OCCCO)cc2)O[C@@H]1c1ccccc1CN=[N+]=[N-] | 0.736 | 1.08 | 0.052 | 0.728 | 0.632 | 1.06 | 1.16 | -2.25 (inactive) | 0.484 | 0.176 | 1.56 | -0.141 (inactive) | 0.708 (inactive) | 36.8 (active) | 2.25 | -0.763 (inactive) | 0.021 | 1.23 | 0.963 | 0.0258
CC(=O)NCCCC[C@@H]1NC(=O)[C@H]2C[C@@H](C(=O)O)[C@@H](c3cccc(OCCO)c3)N2C1=O | -0.318 | 1.1 | 0.0761 | 0.841 | 1.15 | 1.14 | 1.18 | 0.618 (inactive) | 0.491 | -0.0862 | 1.54 | 0.341 (inactive) | -0.198 (inactive) | -0.453 (inactive) | 2.49 | -0.147 (inactive) | 0.122 | 1.58 | 1.11 | 0.189
